# Results from PubChem BioAssay (NCATS).
# Results filed as inconclusive are left out. A number with no mark means an inactive call. Calls of active or inactive are those of the source. The call rests on the fitted dose curve; in most records, active means well fitted inhibition curve with a large enough effect; inconclusive means small, poorly fitted or top-dose-only effect; inactive means no such curve, though single readings can be large or run the other way.
# Target: Cytochrome P450 3A7 (Homo sapiens) (UniProt P24462)
# Sequence (P24462 whole entry, looked up): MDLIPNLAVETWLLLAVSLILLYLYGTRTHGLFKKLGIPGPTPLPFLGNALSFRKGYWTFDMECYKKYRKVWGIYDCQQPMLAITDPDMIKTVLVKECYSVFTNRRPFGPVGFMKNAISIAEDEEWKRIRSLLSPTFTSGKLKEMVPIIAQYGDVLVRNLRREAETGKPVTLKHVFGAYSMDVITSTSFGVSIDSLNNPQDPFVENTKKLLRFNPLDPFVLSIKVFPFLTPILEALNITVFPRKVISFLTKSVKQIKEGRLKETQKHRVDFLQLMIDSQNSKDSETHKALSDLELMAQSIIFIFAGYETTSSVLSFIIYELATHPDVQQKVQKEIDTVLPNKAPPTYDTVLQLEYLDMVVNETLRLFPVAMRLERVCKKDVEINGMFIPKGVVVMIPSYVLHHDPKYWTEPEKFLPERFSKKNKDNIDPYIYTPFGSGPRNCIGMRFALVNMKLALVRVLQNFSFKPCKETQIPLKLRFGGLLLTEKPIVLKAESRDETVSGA
# Test: Cytochrome P450 family 3 subfamily A member 7 (CYP3A7) small molecule antagonists: luciferase biochemical qHTS assay (AID 1963596); further: nearly all actives have a fitted effect of over 40% in size
# Settings: P450-Glo CYP3A7 enzyme luminescence, 1 h; series mostly up to 57.4 µM; activity change, negative = inhibition: at the top concentration
# How it was run: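 Recombinant CYP3A7 P450-Glo luminescent assay: enzyme-proluciferin substrate mix preincubated with compound 10 min at room temperature, reaction started with NADPH regeneration system for 1 h. Luciferin detected by luminescence; ketoconazole as positive control.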
# On the % scale 0 is the no-effect control and ±100 the full control effect; potency means the concentration at half of the fitted maximal effect.
Structure (SMILES),"activity change, negative = inhibition",Potency
CC(C)C[C@H](NC(=O)CNC(=O)[C@H](Cc1ccc(O)cc1)NC(=O)[C@H](CO)NC(=O)[C@H](Cc1c[nH]c2ccccc12)NC(=O)[C@H](Cc1cnc[nH]1)NC(=O)[C@@H]1CCC(=O)N1)C(=O)N[C@@H](CCCN=C(N)N)C(=O)N1CCC[C@H]1C(=O)NCC(N)=O (stereo in doubt),-0.565%,–
CCCCC(=O)O,0%,–
CCc1ccc(CNC(=O)C2CCCN(c3nnc(C)c4c(C)n(-c5ccccc5)nc34)C2)cc1 (centres undefined),–,2820 nM (active)
CCn1c(N)c(C(=O)NC)c(=O)c2ccc(C#C[C@@](C)(O)COC)nc21,3.98%,–
COc1ccc(NC(=O)Cn2cc(C(=O)c3cccs3)c3ccccc32)cc1,1.58%,–
COc1ccc(-c2nc3n(n2)C(c2ccc(OC)c(OC)c2)C(C(=O)Nc2cccnc2)=C(C)N3)cc1 (centres undefined),-20%,–
CC(C)=CCC/C(C)=C/CC/C(C)=C/CC/C=C(\C)CC/C=C(\C)CCC=C(C)C,-14.6%,–
N[C@H](CO)C(=O)O,0%,–
Fc1ccc(CN2CCC(Nc3ccc(C(F)(F)F)nn3)CC2)cc1F,-15.1%,–
CCOC(=O)C1=C(O)c2ccccc2S(=O)(=O)N1C,-6.4%,–
CC1(C)Oc2ncnc(N)c2N=C1c1ccc(C23CCC(CC(=O)O)(CC2)CC3)cc1,-28.1%,–
O=C(CO)[C@@H](O)[C@H](O)[C@@H](O)C(=O)O,6.17%,–
CCOc1ccc(NC(=S)N2CCC(C(O)(c3ccccc3)c3ccccc3)CC2)cc1,-17.4%,–
CC(=O)NC[C@H]1CN(c2ccc(N3CCN(C(=O)CO)CC3)c(F)c2)C(=O)O1,-0.16%,–
COc1ccc(CC(=O)Nc2c(C(=O)N3CCN(c4ccccc4F)CC3)oc3ccccc23)cc1OC,0%,–
COc1ccc(-c2nc(-c3ccc(-c4cccc(Cl)c4)o3)[nH]c2-c2ccc(OC)cc2)cc1,-10.6%,–
CN[C@@H]1[C@@H](O)[C@@H](O[C@@H]2[C@@H](O)[C@H](O[C@H]3O[C@H]([C@@H](C)NC)CC[C@H]3N)[C@@H](N)C[C@H]2N)OC[C@]1(C)O,-0.432%,–
Cc1ccccc1NC(=O)Nc1ccc(CN2C(=O)N([C@@H](CC(C)C)C(=O)N[C@@H](CC(=O)O)c3ccccc3)C(=O)C2(C)C)cc1,18.8%,–
NC(Cc1ccc(O)c(O)c1)C(=O)O (centres undefined),0%,–
Cc1ccc(C)c(Nc2nc3nonc3nc2Nc2cccc(C)c2C)c1,3.21%,–

Structure (SMILES),"activity change, negative = inhibition",Potency
COc1ccc2cc(Br)ccc2c1,0%,–
CC1(C)[C@H]2C[C@H](C/C=C\CCCC(=O)O)[C@@H](NC(=O)c3csc4ccc(O)cc34)[C@@H]1C2,16.7%,–
Cc1ccc(S(=O)(=O)Nc2nc3n(n2)C(c2ccc(F)cc2)C=C(c2ccccc2)N3)cc1 (centres undefined),15.7%,–
O=S(O)CO,-20.8%,–
Cc1cc(C(C)Nc2ccccc2C(=O)O)c2nc(N3CCOCC3)cc(=O)n2c1 (centres undefined),0%,–
O=C(Nc1cccc(Cl)c1)Nc1ccccc1OCc1cc(=O)n2ccccc2n1,0.318%,–
COc1ccc(-n2nc3c(N4CCCC(C(=O)NCc5ccc(C)cc5)C4)nnc(C)c3c2C)cc1 (centres undefined),14.6%,–
OCCOCCOCCO,-8.33%,–
O=S(=O)(O)Oc1ccc(C(c2ccc(OS(=O)(=O)O)cc2)c2ccccn2)cc1,-16.8%,–
O=C(Nc1ccc(Cl)c(Cl)c1)C1CC1,42.6%,–
CC(C)[C@@H]1CC[C@@H](C)C[C@H]1OC(=O)c1ccccc1O,5.46%,–
CCc1ccc(CN(Cc2ccco2)C(=O)COc2ccccc2Cl)cc1,10.1%,–
Nc1ccn(C2O[C@H](CO)[C@@H](O)[C@@H]2O)c(=O)n1 (some centres undefined),-0.935%,–
O=C(O)c1ccc(Cc2c(-c3cccc(-c4ccccc4)c3)[nH]n(-c3nc(C(=O)O)cs3)c2=O)cc1,0%,–
CCc1ccc(C2=CC(c3c(F)cccc3Cl)n3c(nc4ccccc43)N2)cc1 (centres undefined),-4.3%,–
COc1cc(C(=O)NC(=S)Nc2cccc(NC(=O)c3ccccc3)c2)cc(OC)c1OC,-13.4%,–
Cc1c(C)c2c(c(C)c1O)CC[C@@](C)(CCC[C@H](C)CCC[C@H](C)CCCC(C)C)O2,0%,–
COCC(=O)N1CCc2cc(-c3csc(NC(=O)c4cc(OC)cc(OC)c4)n3)ccc21,-13%,–
Cn1c(=O)cc(N2CCCC(N)C2)n(Cc2cc(F)ccc2C#N)c1=O (centres undefined),-28.3%,–
